Activity calls are given as the source filed them. Rule for the calls: active = hit-call score of the fitted dose curve at least 0.9, where 1 is the maximum; inactive = score below 0.9.

The text below walks through data of PubChem BioAssay (EPA / NIEHS).

What all share (conditions): mRNA level, 48 h; actives raise or lower the signal
Read-out in test [1]: Cytochrome P450 4A22 (Homo sapiens) (UniProt Q5TCH4)
Put plainly: LTEA_HepaRG_CYP4A22: Life Technologies and Expression Analysis (LTEA) Assay for Cytochrome P450 4A22 (CYP4A22) using HepaRG (AID 2283495). Summed up:
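Gene expression measured by qRT-PCR against three housekeeping genes (ACTB, GAPDH, POLR2A), with gain or loss fitted relative to 0.5% DMSO vehicle. HepaRG cultures received 48 h chemical treatment, top concentration 100 uM, half-log steps, duplicate wells.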

Read-out in test [2]: Cytochrome P450 7A1 (Homo sapiens) (UniProt P22680)
Put plainly: LTEA_HepaRG_CYP7A1: Life Technologies and Expression Analysis (LTEA) Assay for Cytochrome P450 7A1 (CYP7A1) using HepaRG (AID 2283496). An outline of the steps:
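HepaRG, 48 h exposure, 8-pt half-log series from 100 uM, 0.5% DMSO vehicle, duplicates. Readout: TaqMan qRT-PCR mRNA vs three housekeeping genes; bidirectional curve fit against DMSO baseline.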

Read-out in test [3]: Glutathione S-Transferase (GSTA2), GSTA2 (gene 2939)
Put plainly: LTEA_HepaRG_GSTA2: Life Technologies and Expression Analysis (LTEA) Assay for Glutathione S-Transferase (GSTA2) using HepaRG (AID 2283497). Summed up:
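qRT-PCR readout of GSTA2 transcript, normalized to three housekeeping genes, fitted bidirectionally against 0.5% DMSO baseline. Differentiated HepaRG cells received compound for 48 h at 8 concentrations (top 100 uM, half-log steps).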

Read-out in test [4]: Glutamate-cysteine ligase catalytic (GCLC), GCLC (gene 2729)
Put plainly: LTEA_HepaRG_GCLC: Life Technologies and Expression Analysis (LTEA) Assay for Glutamate-cysteine ligase catalytic (GCLC) using HepaRG (AID 2283498). An outline of the steps: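 HepaRG, 48 h exposure, 8-pt half-log series from 100 uM, 0.5% DMSO vehicle; TaqMan qRT-PCR for GCLC mRNA, housekeeping-normalized; bidirectional curve fit vs DMSO baseline.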

Read-out in test [5]: Glutamate-cysteine ligase regulatory (GCLM), GCLM (gene 2730)
Put plainly: LTEA_HepaRG_GCLM: Life Technologies and Expression Analysis (LTEA) Assay for Glutamate-cysteine ligase regulatory (GCLM) using HepaRG (AID 2283500). An outline of the steps:
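Endpoint is GCLM transcript level by qRT-PCR, normalized to three housekeeping genes, after 48 h chemical exposure of human HepaRG cells (0.5% DMSO vehicle, top 100 uM, half-log dilutions). Fitting was bidirectional relative to DMSO.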

Read-out in test [6]: Glutathione S-transferase M3 (GSTM3), GSTM3 (gene 2947)
Put plainly: LTEA_HepaRG_GSTM3: Life Technologies and Expression Analysis (LTEA) Assay for Glutathione S-transferase M3 (GSTM3) using HepaRG (AID 2283501). An outline of the steps:
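GSTM3 transcript levels came from Fluidigm TaqMan qRT-PCR normalized to three housekeeping genes, fitted in both directions against DMSO. HepaRG cultures received chemicals for 48 h in serum-free induction medium (0.5% DMSO), 8 half-log concentrations up to 100 uM, duplicate.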

Read-out in test [7]: Heat shock 70 kDa protein 1 (HSPA1A), gene 3303
Put plainly: LTEA_HepaRG_HSPA1A: Life Technologies and Expression Analysis (LTEA) Assay for Heat shock 70 kDa protein 1 (HSPA1A) using HepaRG (AID 2283502). Summed up: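 Cells were plated and cultured for 48 h, then switched to serum-free induction medium. Chemicals were added at eight half-log concentrations up to 100 uM for 48 h. RNA was then isolated and HSPA1A measured by qRT-PCR with bidirectional curve fitting against DMSO.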

Read-out in test [8]: 3-Hydroxy-3-Methylglutaryl-CoA Synthase 2 (HMGCS2), HMGCS2 (gene 3158)
Put plainly: LTEA_HepaRG_HMGCS2: Life Technologies and Expression Analysis (LTEA) Assay for 3-Hydroxy-3-Methylglutaryl-CoA Synthase 2 (HMGCS2) using HepaRG (AID 2283504). Summed up: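 Readout is HMGCS2 transcript by qRT-PCR, housekeeping-normalised (ACTB/GAPDH/POLR2A) and fitted bidirectionally against 0.5% DMSO. Differentiated HepaRG cells received chemicals 48 h, duplicate wells, eight half-log concentrations topping at 100 uM.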

Read-out in test [9]: Insulin Like Growth Factor 1 (IGF1), IGF1 (gene 3479)
Put plainly: LTEA_HepaRG_IGF1: Life Technologies and Expression Analysis (LTEA) Assay for Insulin Like Growth Factor 1 (IGF1) using HepaRG (AID 2283506). Summed up: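 Cells are thawed, plated and cultured 48 h, then exposed in duplicate to chemical (highest 100 uM, half-log steps, 0.5% DMSO) for another 48 h. Total RNA is analysed by Fluidigm qRT-PCR for IGF1 expression relative to vehicle.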

Read-out in test [10]: Intercellular Adhesion Molecule 1 (ICAM1), ICAM1 (gene 3383)
Put plainly: LTEA_HepaRG_ICAM1: Life Technologies and Expression Analysis (LTEA) Assay for Intercellular Adhesion Molecule 1 (ICAM1) using HepaRG (AID 2283507). Summed up: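 ICAM1 transcript levels measured by qRT-PCR, normalized to three housekeeping genes (ACTB, GAPDH, POLR2A), after 48 h chemical exposure of HepaRG cells. Duplicate eight-point half-log series from 100 uM in 0.5% DMSO; gain or loss fitted against vehicle.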

Read-out in test [11]: Insulin-like growth factor-binding protein 1 (IGFBP1), IGFBP1 (gene 3484)
Put plainly: LTEA_HepaRG_IGFBP1: Life Technologies and Expression Analysis (LTEA) Assay for Insulin-like growth factor-binding protein 1 (IGFBP1) using HepaRG (AID 2283508). An outline of the steps: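 Read-out is qRT-PCR transcript level normalized to three housekeeping genes, fitted in both directions against 0.5% DMSO. Differentiated HepaRG cells received eight half-log concentrations (top 100 uM) in duplicate for 48 h in serum-free induction medium.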

Read-out in test [12]: Interleukin 6 Receptor (IL6R), IL6R (gene 3570)
Put plainly: LTEA_HepaRG_IL6R: Life Technologies and Expression Analysis (LTEA) Assay for Interleukin 6 Receptor (IL6R) using HepaRG (AID 2283510).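 For AC50: differentiated human HepaRG liver cells in serum-free induction medium.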 Summed up: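 Cells were thawed, plated and cultured 48 h, then medium was changed to serum-free induction medium. Chemicals were added in duplicate (100 uM top, half-log steps, 0.5% DMSO) for 48 h. Lysates were analyzed by qRT-PCR for IL6R expression.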

Read-out in test [13]: Potassium channel subfamily K member 1 (KCNK1), KCNK1 (gene 3775)
Put plainly: LTEA_HepaRG_KCNK1: Life Technologies and Expression Analysis (LTEA) Assay for Potassium channel subfamily K member 1 (KCNK1) using HepaRG (AID 2283511). An outline of the steps:
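HepaRG, 48 h exposure, 8-pt half-log series top 100 uM, 0.5% DMSO vehicle, duplicates. Readout: KCNK1 transcript by qRT-PCR (Fluidigm array), housekeeping-normalized; bidirectional curve fit relative to DMSO baseline.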

Read-out in test [14]: Keratin 19 (KRT19), KRT19 (gene 3880)
Put plainly: LTEA_HepaRG_KRT19: Life Technologies and Expression Analysis (LTEA) Assay for Keratin 19 (KRT19) using HepaRG (AID 2283512). Summed up: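 KRT19 transcript measured by TaqMan qRT-PCR, referenced to three housekeeping genes, after HepaRG cells received test chemicals for 48 h. Eight half-log concentrations, top 100 uM, 0.5% DMSO vehicle; increases and decreases both fitted.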

Read-out in test [15]: JUN Transcription Factor, JUN (gene 3725)
Put plainly: LTEA_HepaRG_JUN: Life Technologies and Expression Analysis (LTEA) Assay for JUN Transcription Factor using HepaRG (AID 2283513). Summed up: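 Read-out is JUN transcript level by TaqMan qRT-PCR, normalized to ACTB, GAPDH and POLR2A, after 48 h chemical treatment of HepaRG cells. Concentration-response spanned eight half-log points up to 100 uM in 0.5% DMSO.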

Read-out in test [16]: Lipase C (LIPC), LIPC (gene 3990)
Put plainly: LTEA_HepaRG_LIPC: Life Technologies and Expression Analysis (LTEA) Assay for Lipase C (LIPC) using HepaRG (AID 2283514). Summed up:
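HepaRG, 48 h exposure, 8-pt half-log series from 100 uM in 0.5% DMSO, duplicates. Readout: LIPC mRNA by Fluidigm qRT-PCR, housekeeping-normalized (ACTB/GAPDH/POLR2A). Gain or loss fitted bidirectionally against DMSO baseline.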

Read-out in test [17]: Hypoxia-inducible factor 1-alpha (Homo sapiens) (UniProt Q16665)
Put plainly: LTEA_HepaRG_HIF1A: Life Technologies and Expression Analysis (LTEA) Assay for Hypoxia-inducible factor 1 (HIF1A) Trancription factor using HepaRG (AID 2283503). An outline of the steps:
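HIF1A transcript level read by qRT-PCR (ACTB, GAPDH, POLR2A normalization) after 48 h chemical exposure of HepaRG cultures. Eight half-log concentrations, top 100 uM, 0.5% DMSO vehicle, duplicates; bidirectional curve fit against DMSO baseline.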

Read-out in the next test: HGF (gene 3082)
Put plainly: LTEA_HepaRG_HGF: Life Technologies and Expression Analysis (LTEA) Assay for Hepatocyte Growth Facto (HGF) using HepaRG (AID 2283505). An outline of the steps:
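HGF transcript was quantified by TaqMan qRT-PCR against three housekeeping genes after 48 h treatment of HepaRG cells. Exposure ran in duplicate over eight half-log steps topping at 100 uM in 0.5% DMSO vehicle.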

Read-out in test [18]: Interleukin 6 (IL6), IL6 (gene 3569)
Put plainly: LTEA_HepaRG_IL6: Life Technologies and Expression Analysis (LTEA) Assay for Interleukin 6 (IL6) using HepaRG (AID 2283509). Summed up: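 qRT-PCR read-out of IL6 transcript, normalized to three housekeeping genes, after 48 h chemical exposure of HepaRG cells; 8-point half-log series, top 100 uM, 0.5% DMSO vehicle. Bidirectional curve fitting against DMSO baseline.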

Sequence of Hypoxia-inducible factor 1-alpha (Homo sapiens) (Q16665 whole entry, looked up): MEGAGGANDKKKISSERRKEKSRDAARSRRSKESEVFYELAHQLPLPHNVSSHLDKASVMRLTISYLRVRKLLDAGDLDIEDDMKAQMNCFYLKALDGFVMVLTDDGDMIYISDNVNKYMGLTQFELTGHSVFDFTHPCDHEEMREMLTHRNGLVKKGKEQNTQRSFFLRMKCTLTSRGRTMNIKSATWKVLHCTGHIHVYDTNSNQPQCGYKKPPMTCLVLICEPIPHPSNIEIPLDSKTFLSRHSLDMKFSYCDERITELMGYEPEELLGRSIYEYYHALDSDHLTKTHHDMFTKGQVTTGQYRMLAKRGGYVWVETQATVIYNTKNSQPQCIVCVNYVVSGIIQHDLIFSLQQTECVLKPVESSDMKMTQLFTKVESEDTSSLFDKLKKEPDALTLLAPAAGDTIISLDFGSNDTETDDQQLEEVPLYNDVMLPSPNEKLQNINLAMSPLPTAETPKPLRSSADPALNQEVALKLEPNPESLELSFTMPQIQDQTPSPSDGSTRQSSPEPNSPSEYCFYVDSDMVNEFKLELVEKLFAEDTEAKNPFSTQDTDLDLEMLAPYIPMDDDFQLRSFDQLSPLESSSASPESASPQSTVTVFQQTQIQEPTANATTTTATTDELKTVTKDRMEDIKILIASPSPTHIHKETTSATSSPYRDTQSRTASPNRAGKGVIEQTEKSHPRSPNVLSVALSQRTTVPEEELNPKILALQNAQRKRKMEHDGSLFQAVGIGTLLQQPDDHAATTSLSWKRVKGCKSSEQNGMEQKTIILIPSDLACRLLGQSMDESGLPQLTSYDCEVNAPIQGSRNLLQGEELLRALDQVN

On to `C#C[C@]1(O)CC[C@H]2[C@@H]3CCC4=CC(=O)CC[C@@H]4[C@H]3CC[C@@]21C`, for which the compound was classed as inactive in test [1], in [4], in test [5], in [6], in test [7] and in test [8]. Moreover, the call in test [9], in test [10], in [11], in [12], in test [13] and in test [14] was inactive. In addition, the result in test [15] and in test [16] was inactive. For the same compound, the AC50 in [2] is 0.299 µM (active); in test [3], 6.05 µM (active).

For the compound `CCOC(=O)CC(O)(CC(=O)OCC)C(=O)OCC`, the call in test [1], in [2], in [3], in [4], in test [5] and in test [6] was inactive. The outcome (in test [7]; in test [17]; in test [8]; with HGF (gene 3082); in test [9]; in test [10]) was inactive. Besides, the call in test [11], in test [12], in [13] and in test [16] was inactive.

Consider `c1ccc2cc3c(ccc4ccccc43)cc2c1`, for which the AC50 in test [1] is 26 µM (active); in test [2], 20.6 µM (active); in test [3], 8.52 µM (active); in [5], 38.8 µM (active); in test [8], 19.7 µM (active); in test [9], 20.1 µM (active). The AC50 in test [11] was 8.36 µM (active); in test [12], 9.75 µM (active); in [14], 5.58 µM (active); in test [16], 12.7 µM (active). Besides, the compound was classed as inactive (in test [4]; in test [6]; in test [7]; in [17]; with HGF (gene 3082); in test [10]). In test [13], the result was inactive.

As for `c1ccc2c(c1)Cc1ccccc1-2`, the call in [1], in test [2], in [3], in [4], in [5] and in [6] was inactive. Besides, the result (in test [7]; in [17]; in test [8]; with HGF (gene 3082); in [9]; in test [10]) was inactive. The compound was called inactive in test [11], in [12], in [13], in test [15] and in [16].

For `CC(=O)CC(C)(C)O`, the outcome in test [1], in test [2], in test [3], in test [4], in [5] and in [6] was inactive. Also, the outcome (in [7]; in test [17]; in test [8]; with HGF (gene 3082); in test [9]; in test [10]) was inactive. The outcome in test [11], in test [18], in [12], in test [13] and in test [16] was inactive.

Turning to `Oc1cccc(O)c1`, the result in [1], in [2], in test [3], in test [4], in [5] and in [6] was inactive. The outcome (in [7]; in test [17]; in [8]; in the test with HGF (gene 3082); in [9]; in [10]) was inactive. Besides, the result in test [11], in test [12], in test [13], in test [14] and in [16] was inactive.

As to `Cc1oc(-c2ccccc2)nc1CCOc1ccc(C[C@H](Nc2ccccc2C(=O)c2ccccc2)C(=O)O)cc1`, the half-maximal activity concentration (AC50) in [1] was 0.189 µM (active); in test [2] it was 23.4 µM (active); in test [3], 23.4 µM (active); in test [4], 64 µM (active); in test [6], 27.9 µM (active); in test [7], 16.2 µM (active). Also, the concentration at half-maximal activity (AC50) in test [17] was 30.8 µM (active); in test [8], 22.8 µM (active); in the test with HGF (gene 3082) it was 15.8 µM (active); in test [9] it was 12.4 µM (active); in [10] it was 26.8 µM (active); in test [11], 30.9 µM (active). Further, the AC50 in [12] is 30.6 µM (active); in test [13] it was 15.8 µM (active). Besides, the compound was classed as inactive in test [5] and in [16].

For `CCCCCCC(=O)O`, the compound was called inactive in [1], in test [2], in test [3], in [4], in test [5] and in test [6]. Further, the outcome (in test [7]; in test [17]; in [8]; in the test with HGF (gene 3082); in [9]; in test [10]) was inactive. Also, the result in test [11], in test [12], in test [13], in test [14], in test [15] and in [16] was inactive.
